# PubChem BioAssay (EPA / NIEHS)
# Several values for one entry are separate records, joined by “and”; a condition that tells them apart may be missing. Equal values may be shown once. Where a structure was tested more than once in an assay, its records may differ in their call. Activity calls are given as the source filed them. Rule for the calls: active = hit-call score of the fitted dose curve at least 0.9, where 1 is the maximum; inactive = score below 0.9.
# Experiment: APR_HepG2_CellLoss_24hr: Apredica 24-hour HepG2 Assay for Cell Loss (AID 2282908);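 for AC50: fit in both directions so a hit may be cell loss or gain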
# Conditions: high-content imaging
# Method: APR_HepG2_24hr is a cell-based, multiplexed-readout assay that uses HepG2, a human liver cell line, with measurements taken at 24 hours after chemical dosing in a 384-well plate.APR_HepG2_CellLoss_24hr is one of 10 assay component(s) measured or calculated from the APR_HepG2_24hr assay. It is designed to make measurements of cell number, a form of viability reporter, as detected with fluorescence intensity signals by HCS Fluorescent Imaging technology.Data from the assay component APR_HepG2_CellLoss_24hr was analyzed into 1 assay endpoint. This assay endpoint, APR_HepG2_CellLoss_24hr, was analyzed with bidirectional fitting relative to DMSO as the negative control and baseline of activity. Using a type of viability reporter, measures of all nuclear dna for gain or loss-of-signal activity can be used to understand the viability at the cellular-level. Furthermore, this assay endpoint can be referred to as a secondary readout, because this assay has produced multiple assay endpoints where this one serves a viability function. To generalize the intended target to other relatable targets, this assay endpoint is annotated to the cell cycle intended target family, where the subfamily is proliferation.
# Cells were treated with dimethyl sulfoxide (DMSO) as a solvent control at a final concentration of 0.5% v/v or with compounds in DMSO with a resulting final DMSO concentration of 0.5% v/v. Compound treatment was done at concentrations of 0.39, 0.78, 1.56, 3.12, 6.24, 12.5, 25, 50, 100, and 200 uM in duplicate on each plate. Cells were treated with compounds for 1, 24, or 72 hr. Carbonyl […] m-chloro-phenylhydrazone (CCCP) and taxol were used as positive controls for mitochondrial function and cytoskeletal stability, respectively; DMSO served as the negative control for this experiment. Cells were fixed by the direct addition of 50 uL formaldehyde in Hank's Balanced Salt Solution (HBSS) to a final concentration of 3.7%. After incubation in the fixation medium for 30 min at room temperature (293-298 K), cells were rinsed twice with HBSS and treated with cell permeabilization buffer (16 uL of 0.5% Triton X-100) for 10 min at room temperature (293-298 K) before labeling. For mitochondrial membrane potential and mitochondrial measurements, pre-fixed cells were incubated with 50 uL of MitoTracker Red CMXRos (Invitrogen) at a concentration of 250 nM for 30 min before fixation. In the remaining cases, post-fixed cells were labeled by incubation with a multiplexed mixture of primary antibodies in HBSS for 60 min at room temperature (293-298 K) to detect immunoreactivity of c-Jun (1:500), phospho-histone H3 (1:100), phospho-histone H2A.x (1:200), p53 (1:400), alpha-tubulin (1:200) and Hoechst 33342 (2 ug/mL). Cells were labeled for multiplexed imaging on two separate plates: a) Hoechst 33342, MitoTracker Red, phospho-histone H3, and alpha-tubulin, and b) Hoechst 33342, phospho-histone H2A.x, and c-Jun. A final rinse with HBSS (50 uL) was performed before analysis. The primary and secondary antibodies for the proteins were phospho-histone H3 (rabbit anti-phospho-histone H3 and FITC-donkey anti-rabbit IgG), phospho-histone H2A.x (mouse anti-phospho-histone H2A.x and FITC-donkey anti-mouse IgG), c-Jun (rabbit anti-phospho-c-Jun and Cy3-donkey anti-rabbit IgG), p53 (sheep anti-p53 and Cy5-donkey anti-sheep IgG), alpha-tubulin (mouse anti-alpha-tubulin and Cy5-donkey anti-mouse IgG). These antibodies are available as the CellCiphr HepG2 assay kit (Millipore).Digital images of each well were captured using a Cellomics ArrayScan VTI (Thermo Scientific Cellomics) (0.8 NA objective, 0.63x optical coupler, and XF-93 filter set) at 20x magnification. The images were acquired using the autofocus feature of the ArrayScan instrument, which entails the following steps. First, the camera focuses on channel 1 (Hoechst 33342), where nuclei are identified. Second, a Z offset of 1 um is used for capturing mitochondria (MitoTracker Red). […]
SMILES,outcome,AC50
CCCC1COC(Cn2cncn2)(c2ccc(Cl)cc2Cl)O1 (stereo not given),inactive,
CC(C)(C)c1ccc(CSc2cnn(C(C)(C)C)c(=O)c2Cl)cc1,,2.58 µM (active)
CCCCOC(=O)c1ccccc1C(=O)OCCCC,inactive,
C=CCC1=C(C)C(OC(=O)C2C(C=C(C)C)C2(C)C)CC1=O (stereo not given),,55.8 µM (active) [middle of 4 runs]
COc1nc(C)nc(NC(=O)NS(=O)(=O)c2ccccc2CCC(F)(F)F)n1,inactive,
OC(c1ccc(Cl)cc1)(c1cncnc1)c1ccccc1Cl (stereo not given),,108 µM (active)
N#Cc1cc(Br)c(O)c(Br)c1,inactive,
CCOP(=S)(OCC)SCn1c(=O)oc2cc(Cl)ccc21,inactive,
CCc1nn(C)c(C(=O)NCc2ccc(C(C)(C)C)cc2)c1Cl,,86.9 µM (active)
CNC(=O)ON=CC(C)(C)SC,inactive,
COC(=O)C=C(C)OP(=O)(OC)OC,inactive,
CCOC(=O)C(Cl)Cc1cc(-n2nc(C)n(C(F)F)c2=O)c(F)cc1Cl (stereo not given),inactive,
O=C(O)c1nc(Cl)ccc1Cl,inactive,
CNC(=S)S,,80.1 µM (active)
CCNc1nc(Cl)nc(NC(C)C)n1,inactive,
CCCCNC(=O)OCC#CI,,2.6 µM (active) and 6.77 µM (active)
CC(C)C1(C)N=C(c2nc3ccccc3cc2C(=O)O)NC1=O (stereo not given),inactive,
Cc1cc(Cl)ccc1OCC(=O)O,inactive,
CON(C)C(=O)Nc1ccc(Cl)c(Cl)c1,inactive,
C#CCOS(=O)OC1CCCCC1Oc1ccc(C(C)(C)C)cc1 (stereo not given),,7.2 µM (active)

SMILES,outcome,AC50
CC1=C(C(=O)Nc2ccccc2)SCCO1,inactive,
CO/C=C(/C(=O)OC)c1ccccc1Oc1cc(Oc2ccccc2C#N)ncn1,inactive,16.2 µM (active) and 36.5 µM (active)
Cc1ccc(-c2c(Cl)nc(C#N)n2S(=O)(=O)N(C)C)cc1,inactive,
CCOC(=O)CC(SP(=S)(OC)OC)C(=O)OCC (stereo not given),inactive,
CCON=C(CC)C1=C(O)CC(c2c(C)cc(C)cc2C)CC1=O (stereo not given),inactive,
C=CC1(C)OC(=O)N(c2cc(Cl)cc(Cl)c2)C1=O (stereo not given),inactive,
Fc1ccc(Oc2ccnc3cc(Cl)cc(Cl)c23)cc1,,100 µM (active)
COc1cnc(OC)n2nc(NS(=O)(=O)c3c(OCC(F)F)cccc3C(F)(F)F)nc12,inactive,
C=CCC1=C(C)[C@@H](OC(=O)[C@@H]2[C@@H](C=C(C)C)C2(C)C)CC1=O,,99.2 µM (active)
COC(=O)c1ccccc1C(=O)OC,inactive,
CC(Oc1ccc(Cl)cc1Cl)C(=O)O (stereo not given),inactive,
O=C(Nc1ccccc1)Nc1ccnc(Cl)c1,,84.3 µM (active)
CC(C)Oc1cc(-n2nc(C(C)(C)C)oc2=O)c(Cl)cc1Cl,,50.8 µM (active)
COP(N)(=O)SC (stereo not given),inactive,
CS/C(C)=N/OC(=O)N(C)SN(C)C(=O)O/N=C(\C)SC,,47.4 µM (active)
Oc1ccccc1-c1ccccc1,inactive,
O=C(O)COc1nc(Cl)c(Cl)cc1Cl,inactive,
COC(=O)C(C)Oc1ccc(Oc2ccc(Cl)cc2Cl)cc1 (stereo not given),inactive,
CN(C)C(=S)SSC(=S)N(C)C,,2.3 µM (active)
